Results on 13 molecules are retold here after PubChem BioAssay.

Assay [1] is described as follows: optical density shifts of acrAB sulA E. coli – strain DRC41, OD650, 48 h, E. coli filamentation inducer project, primary screen (AID 1152).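 Note: E. coli MC1000 strain DRC41 lacking acrAB efflux pump and sulA.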 The note with it: higher = more signal, called active from +8 up or from −8 down.
Assay [2] is described as follows: probe aLefty1 binding on compound microarray – biochemical, small-molecule microarray, 635/667 nm fluorescence, primary screen (AID 1153).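 Note: score merges spot fluorescence with signal-to-noise ratio from the scanned slide images.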 Particulars: higher = more signal.
Assay [3] is described as follows: plasmodial surface anion channel blockers, osmotic lysis – cell-based, P. falciparum Indochina, OD700, 1 h, primary screen (AID 1154). Particulars: P. falciparum Indochina infected RBC osmotic lysis, higher = more signal, called active from +8 up or from −8 down.
Assay [4] is described as follows: plasmodial surface anion channel blockers, osmotic lysis – cell-based, P. falciparum Indochina, OD700, 2 h, primary screen (AID 1155).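 Note: lysis reports solute entry through the parasite surface anion channel PSAC.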 Particulars: P. falciparum Indochina infected erythrocytes, higher = more signal, called active from +8 up or from −8 down.
Assay [5] in a line: changes in parasitized red cell lysis, either direction – P. falciparum Indochina, OD700, 3 h, PSAC antagonist project, primary screen (AID 1156). Particulars: P. falciparum-infected erythrocytes, osmotic lysis, higher = more signal, called active from +8 up or from −8 down.
Assay [6] is described as follows: plasmodial surface anion channel blockers, osmotic lysis – cell-based, P. falciparum Indochina, OD700, 18 h, primary screen (AID 1157). Particulars: P. falciparum Indochina infected erythrocytes, osmotic lysis OD700, 18 h; higher = more signal, called active from +8 up or from −8 down.
Assay [7] can be described thus: S6 kinase pathway phospho-S6 level changes – cell-based, A549, cytoblot, luminescence, serum-stimulated, primary screen (AID 1158).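 Note: serum-stimulated A549 lung adenocarcinoma cells; signal is phosphorylated S6 detected by cytoblot immunostaining with HRP secondary.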 The note with it: 5 h, higher = more signal.
In assay [8] the target is NADPH oxidase 2 (Homo sapiens) (UniProt P04839). The assay can be described thus: compounds shifting NOX2 Amplex Red fluorescence – cell-based, HEK293-NOX2, PMA-stimulated, NOX inhibitor project, primary screen (AID 1159). Note: test concentration not given here. The note with it: 45 min, higher = more signal, called active from +8 up or from −8 down.
Assay [9] has as its target NADPH oxidase 4 (Homo sapiens) (UniProt Q9NPH5). Description: compounds shifting NOX4 Amplex Red fluorescence – cell-based, HEK293-NOX4, tetracycline-induced, NOX inhibitor project, primary screen (AID 1160). The note with it: HEK293-NOX4, Amplex Red H2O2 fluorescence, 45 min; higher = more signal, called active from +8 up or from −8 down.
Assay [10] addresses NADPH oxidase 5 (Homo sapiens) (UniProt Q96PH1). Description: compounds shifting NOX5 Amplex Red fluorescence – cell-based, HEK293-NOX5, NOX inhibitor project, primary screen (AID 1161). The note with it: HEK293-NOX5, ionomycin, 45 min, higher = more signal.

Activity calls are given as the source filed them.

NADPH oxidase 2 (Homo sapiens), sequence (P04839 whole entry, looked up): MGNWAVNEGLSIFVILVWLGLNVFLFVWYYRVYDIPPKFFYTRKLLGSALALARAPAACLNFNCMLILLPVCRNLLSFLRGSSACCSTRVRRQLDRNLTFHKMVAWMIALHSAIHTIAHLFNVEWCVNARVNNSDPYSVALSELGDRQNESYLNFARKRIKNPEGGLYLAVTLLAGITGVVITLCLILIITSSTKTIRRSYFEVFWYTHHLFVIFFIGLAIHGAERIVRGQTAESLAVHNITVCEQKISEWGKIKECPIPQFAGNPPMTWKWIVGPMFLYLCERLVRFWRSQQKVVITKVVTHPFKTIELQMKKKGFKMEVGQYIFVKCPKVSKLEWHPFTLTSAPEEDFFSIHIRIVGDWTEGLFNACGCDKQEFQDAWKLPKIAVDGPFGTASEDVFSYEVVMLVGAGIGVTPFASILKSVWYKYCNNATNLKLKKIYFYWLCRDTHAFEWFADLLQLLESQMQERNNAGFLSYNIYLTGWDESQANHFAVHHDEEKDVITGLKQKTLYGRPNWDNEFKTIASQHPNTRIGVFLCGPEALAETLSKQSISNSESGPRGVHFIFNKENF
NADPH oxidase 4 (Homo sapiens), sequence (Q9NPH5 whole entry, looked up): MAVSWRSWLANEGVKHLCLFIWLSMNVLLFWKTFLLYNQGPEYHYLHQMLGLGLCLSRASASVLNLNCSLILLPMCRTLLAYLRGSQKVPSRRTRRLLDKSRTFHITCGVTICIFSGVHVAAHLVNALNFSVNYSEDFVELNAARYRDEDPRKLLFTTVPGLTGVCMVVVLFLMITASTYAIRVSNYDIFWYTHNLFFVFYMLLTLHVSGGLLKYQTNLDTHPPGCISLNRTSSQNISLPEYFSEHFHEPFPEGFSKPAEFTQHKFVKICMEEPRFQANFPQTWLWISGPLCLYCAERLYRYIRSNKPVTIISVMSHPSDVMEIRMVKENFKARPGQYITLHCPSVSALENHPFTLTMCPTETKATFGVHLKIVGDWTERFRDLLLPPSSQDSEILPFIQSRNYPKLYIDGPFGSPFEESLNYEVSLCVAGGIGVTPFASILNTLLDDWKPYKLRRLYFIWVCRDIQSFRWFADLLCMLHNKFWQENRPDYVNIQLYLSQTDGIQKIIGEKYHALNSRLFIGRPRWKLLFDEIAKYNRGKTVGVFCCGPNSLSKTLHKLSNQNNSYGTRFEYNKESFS
NADPH oxidase 5 (Homo sapiens), sequence (Q96PH1 whole entry, looked up): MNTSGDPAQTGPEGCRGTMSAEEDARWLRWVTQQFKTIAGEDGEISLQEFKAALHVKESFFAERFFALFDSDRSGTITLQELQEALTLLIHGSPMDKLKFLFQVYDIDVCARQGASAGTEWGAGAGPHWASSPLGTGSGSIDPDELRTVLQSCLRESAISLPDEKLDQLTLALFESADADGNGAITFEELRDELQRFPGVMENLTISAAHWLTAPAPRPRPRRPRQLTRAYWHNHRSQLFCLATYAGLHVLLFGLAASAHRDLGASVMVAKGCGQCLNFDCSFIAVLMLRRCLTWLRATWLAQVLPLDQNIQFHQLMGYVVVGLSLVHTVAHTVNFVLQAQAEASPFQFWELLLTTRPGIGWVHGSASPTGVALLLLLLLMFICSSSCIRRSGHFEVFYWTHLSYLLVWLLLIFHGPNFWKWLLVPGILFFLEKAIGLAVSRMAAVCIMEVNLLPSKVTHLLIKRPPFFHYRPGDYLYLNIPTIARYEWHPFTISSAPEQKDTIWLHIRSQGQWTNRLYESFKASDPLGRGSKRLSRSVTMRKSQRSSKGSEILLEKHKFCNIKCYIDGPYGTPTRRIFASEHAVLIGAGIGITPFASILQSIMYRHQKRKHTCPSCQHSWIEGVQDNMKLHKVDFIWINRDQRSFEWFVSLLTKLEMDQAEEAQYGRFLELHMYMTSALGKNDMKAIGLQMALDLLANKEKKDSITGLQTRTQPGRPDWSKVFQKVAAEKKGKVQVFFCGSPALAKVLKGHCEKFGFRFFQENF

As for `CN1C(=O)C2C=CC(C(O)c3cccs3)N(N(c3ccccc3)c3ccccc3)C2C1=O` (stereo not given), the z-score in assay [1] is -0.822 (inactive); in [3], 0.929 (inactive); in assay [4], 1 (inactive); in assay [5], 0.157 (inactive); in assay [6], 0.556 (inactive); in [7], -0.967. In addition, the z-score in assay [8] is -0.915 (inactive); in assay [9], -1.84 (inactive); in assay [10] it was -1.25. The molecule further registered a composite z-score in assay [2] of 0.25.

`CCOC(=O)C[C@H]1[C@H](OC(=O)Cc2ccc3c(c2)OCO3)[C@@H](NC(=O)CC(C)C)c2cc(OCCCO)ccc2N1C(=O)c1ccc2ccccc2n1`: the z-score is 0.685 (inactive) in [1]; 2.75 (inactive) in [3]; -1.19 (inactive) in [4]; -0.161 (inactive) in [5]; -2.54 (inactive) in assay [6]; 0.806 in [7]. Moreover, the z-score in assay [8] was 0.0707 (inactive); in [9], -0.356 (inactive); in [10] it was -1.54. The composite z-score in assay [2] worked out at 0.0004.

Consider `CC(C)(C)OC(=O)N1[C@@H](C=C(Br)Br)COC1(C)C`, for which the z-score in assay [1] was 1.98 (inactive); in assay [3], -0.794 (inactive); in assay [4] it was -1.16 (inactive); in [5], -0.884 (inactive); in assay [6], -1.66 (inactive); in assay [7], 0.855. The z-score in assay [8] was 2.82 (inactive); in assay [9] it was 0.4 (inactive); in [10] it was -0.152. The molecule also showed a composite z-score in assay [2] of -0.147.

For the molecule `C=C(COC)/C(=C/C[C@@H](OC(=O)c1ccncc1)c1ccccc1OCCO)c1cnc2ccccc2c1`, the z-score in [1] is 0.588 (inactive); in assay [3] it was 25.7 (active); in [4], 11.5 (active); in assay [5] it was 0.518 (inactive); in assay [6] it was 1.09 (inactive); in [7] it was 0.261. The z-score in [8] was 0.0701 (inactive); in [9], 0.217 (inactive); in assay [10], -1.13. This molecule also registered a composite z-score in assay [2] of 0.333.

On to `O=C1O[C@H](c2ccccc2)[C@H](c2ccccc2)N2[C@H]1[C@@H](C(=O)O)[C@]1(C(=O)Nc3ccccc31)[C@H]2c1ccc(OCCO)cc1`, for which the z-score was 0.368 (inactive) in assay [1]; 3.81 (inactive) in assay [3]; 0.173 (inactive) in [4]; -0.776 (inactive) in assay [5]; 0.124 (inactive) in [6]; -0.412 in assay [7]. The z-score in assay [8] is 0.388 (inactive); in [9] it was 1.09 (inactive); in [10] it was 0.958. Further, in assay [2], the composite z-score was 0.183.

Turning to `C[C@]1(C(=O)NCC(F)(F)F)c2ccccc2C(=O)N(Cc2cc(C(F)(F)F)cc(C(F)(F)F)c2)[C@H]1c1ccc(CO)cc1`, the z-score was 1.17 (inactive) in assay [1]; 3.54 (inactive) in assay [3]; -0.0979 (inactive) in [4]; -0.29 (inactive) in assay [5]; -0.16 (inactive) in assay [6]; 0.361 in [7]. Also, the z-score in assay [8] is -0.905 (inactive); in [9], 0.565 (inactive); in assay [10], 0.648. The composite z-score in assay [2] is 0.0774.

Consider `C=CCNC(=O)[C@@H]1[C@H]2C(=O)O[C@H](c3ccccc3)[C@H](c3ccccc3)N2[C@H](c2ccc(OCCO)cc2)[C@@]12C(=O)N(C(=O)OCCOC)c1ccccc12`, for which the z-score in assay [1] was 0.127 (inactive); in [3], 3.15 (inactive); in [4] it was 1.27 (inactive); in assay [5], -0.947 (inactive); in assay [6], 0.442 (inactive); in assay [7], -0.296. Also, the figures for the z-score in [8], in assay [9] and in [10] were 0.406 (inactive), 0.789 (inactive) and -0.0693, respectively. Moreover, the composite z-score in assay [2] amounted to 0.258.

Take `CCCCC(=C=CC[C@@H](O)c1ccc(OCCO)cc1)CCO`: the z-score is 0.565 (inactive) in assay [1]; 6.76 (inactive) in assay [3]; 0.892 (inactive) in assay [4]; 0.249 (inactive) in assay [5]; 0.503 (inactive) in [6]; -0.481 in assay [7]. Further, the values for the z-score in assay [8], in assay [9] and in assay [10] were 1.14 (inactive), 0.699 (inactive) and -0.192, respectively. This molecule also displayed a composite z-score in [2] of 0.0129.

With `COc1cccc(C)c1NC(=O)O[C@H]1[C@H](OC(=O)Nc2ccccc2)[C@@H](OC(=O)Nc2ccccc2)[C@@H](OC)O[C@@H]1CO`, the z-score was -0.818 (inactive) in [1]; 3.02 (inactive) in [3]; 0.121 (inactive) in assay [4]; 0.376 (inactive) in assay [5]; 0.421 (inactive) in assay [6]; 0.249 in [7]. Moreover, the figures for the z-score in assay [8], in assay [9] and in [10] were -7.01 (inactive), -1.26 (inactive) and -2.29, respectively. Further, the composite z-score in assay [2] came out at 0.26.

`C=C(CC1([C@@H](NP(=O)(c2ccccc2)c2ccccc2)[C@H]2C[C@@H]2CCCC)CC1)c1cccc(OC)c1`: the z-score in assay [1] is -1.57 (inactive); in assay [3], 2.33 (inactive); in assay [4] it was 0.451 (inactive); in assay [5] it was 1.36 (inactive); in assay [6], 0.935 (inactive); in [7], -0.254. In addition, the z-score was -0.914 (inactive) in [8], -1.36 (inactive) in assay [9] and -2.78 in assay [10]. This molecule gave a composite z-score in assay [2] of 0.494.

Take `C=CC[C@]1(C(N)=O)N=C(c2ccc(OCCCO)cc2)O[C@H]1c1ccccc1N=[N+]=[N-]`: the z-score was 2.21 (inactive) in assay [1]; 33.4 (active) in [3]; 30.8 (active) in assay [4]; 2.17 (inactive) in assay [5]; 9.7 (active) in assay [6]; -0.0547 in [7]. The z-score in assay [8] was -1.77 (inactive); in assay [9], 0.627 (inactive); in assay [10], 0.189. This molecule also had a composite z-score in assay [2] of 0.408.

As for `CN(C)C(=O)[C@]1(CCS(=O)(=O)c2ccccc2)N=C(c2ccc(OCCCO)cc2)O[C@@H]1c1ccccc1CN=[N+]=[N-]`, the z-score in assay [1] is 0.0558 (inactive); in assay [3], 25.5 (active); in [4], 14.6 (active); in assay [5], 1.47 (inactive); in assay [6] it was 1.57 (inactive); in [7], 0.131. Further, the z-score in assay [8] was -0.163 (inactive); in assay [9], 2.09 (inactive); in assay [10], -0.658. Besides, in assay [2], the composite z-score is 0.342.

As for `CCCCC(=C=CC[C@H](O)c1cccc(OCCO)c1)C[C@H](O)c1cc(Cl)cc(Cl)c1O`, the z-score in [1] was 0.513 (inactive); in assay [3], 22 (active); in assay [4], 5.56 (inactive); in assay [5], 0.718 (inactive); in assay [6] it was 1.48 (inactive); in assay [7] it was 0.295. The figures for the z-score in [8], in assay [9] and in assay [10] were -2.45 (inactive), -1.46 (inactive) and -2.02, respectively. This molecule also registered a composite z-score in [2] of 0.0999.
